Measurements from PubChem BioAssay AID1851 (National Center for Advancing Translational Sciences (NCATS), 2009).
Where “and” joins values, the source holds several entries; their conditions need not be identical. Identical values can stand only once. About 5,800 (36%) of roughly 16,000 compounds were called active. Roughly 23% stayed inconclusive and do not appear here. Some of the results follow. Unmarked numbers belong to inactive results. The call rests on the fitted dose curve; in most records, active means well fitted curve in the direction sought with a large enough effect; inconclusive means small, poorly fitted or top-dose-only effect, or effect the other way; inactive means no such curve, though single readings can be large or run the other way.

Molecular target: Cytochrome P450 2C19 (Homo sapiens) (UniProt P33261)
Experiment: Cytochrome panel assay with activity outcomes
Conditions: recombinant CYP, pro-luciferin dealkylation, luminescence, p450-cyp2c19; series mostly up to 57.1 µM
On the % scale 0 is the no-effect control and ±100 the full control effect.

Cytochrome P450 2C19 (Homo sapiens), sequence (P33261 whole entry, looked up): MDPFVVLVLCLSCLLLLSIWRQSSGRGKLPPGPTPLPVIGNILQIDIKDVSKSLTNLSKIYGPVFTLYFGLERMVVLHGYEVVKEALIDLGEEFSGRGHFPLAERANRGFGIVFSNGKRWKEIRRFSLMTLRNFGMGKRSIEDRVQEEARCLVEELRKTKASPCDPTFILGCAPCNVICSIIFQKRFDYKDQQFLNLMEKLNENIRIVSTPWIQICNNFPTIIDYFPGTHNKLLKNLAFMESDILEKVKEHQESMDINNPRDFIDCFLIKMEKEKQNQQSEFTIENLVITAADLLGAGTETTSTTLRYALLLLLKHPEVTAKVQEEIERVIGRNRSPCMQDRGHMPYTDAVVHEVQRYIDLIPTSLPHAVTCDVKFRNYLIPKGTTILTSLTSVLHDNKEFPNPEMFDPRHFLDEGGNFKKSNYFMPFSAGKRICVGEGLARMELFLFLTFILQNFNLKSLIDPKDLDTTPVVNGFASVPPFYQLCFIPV

SMILES	AC50	activity, negative = inhibition
Cc1ccc(COn2c(-c3ccc(Cl)cc3)nc3ccc([N+](=O)[O-])cc32)cc1	inactive	–
c1ccc2c[n+](Cc3ccnc4ccccc34)ccc2c1	–	10.8% [at 11.4 µM]
Cc1nn(-c2ccc(F)cc2)c(Cl)c1/C=C(\CCC(=O)O)c1nc2ccccc2s1	15.8 µM (active)	–
O=C(O)C1=C/C(=C(/c2ccccc2)c2cc(C(=O)O)c(O)c3ccccc23)c2ccccc2C1=O	–	29% [at 11.4 µM] and -20.5% [at 11.4 µM]
O=C(CCc1ccccc1)NCc1cccnc1	25.1 µM (active)	–
Cc1ccc(-c2nn(-c3ccccc3)cc2/C=N/NS(=O)(=O)c2ccccc2)cc1	8.91 µM (active)	–
C=CCCC(=O)Nc1nc(C)c(-c2csc(Nc3ccc(Cl)cc3)n2)s1	1.26 µM (active)	–
CN(C)CCNS(=O)(=O)N(C)C	–	0.116% [at 11.4 µM]
O=C(O)C12CC3(C(=O)O)CC(C(=O)O)(CC(C(=O)O)(C1)C3=O)C2=O	–	-11.5% [at 11.4 µM]
CCN1C(=O)[C@H]2[C@H]3[C@H](O)[C@H](O)C/C(=N/OC[C@@H](C)[C@H](OCc4ccccc4)C(C)C)[C@@H]3CC[C@@H]2C1=O	–	-18.6% [at 11.4 µM]
N#CCSc1ncnc2c1cnn2CCO	inactive	–
O=[N+]([O-])c1cc(Cl)cc2c1nc(NCCO)c1ccccc12	–	-34.6% [at 11.4 µM]
O=C(O)c1cc(S(=O)(=O)NCC2CCCO2)ccc1Cl (configuration not stated)	inactive	–
CC1=NN(c2ccccc2)C(=O)[C@@H]1N=Nc1ccc(S(N)(=O)=O)cc1	–	20.1% [at 11.4 µM]
Cn1cc(-c2nc3cnc(Oc4ccccc4)nc3n(Cc3cccs3)c2=O)c2ccccc21	inactive	–
Cc1noc(C)c1C(=O)N1CCC2(CCCN(c3ccncc3)C2)CC1	inactive	–
NS(=O)(=O)c1ccc(N=Nc2cc3ccccc3c(C(=O)O)c2O)cc1	–	-28.9% [at 11.4 µM]
C#CCSc1nncn1C(=O)/C=C/c1ccccc1	15.8 µM (active)	–
Cn1c(=O)c2[nH]c(CCS)nc2n(C)c1=O	–	-13.4% [at 11.4 µM]
COc1ccccc1CNCCCCCCNCCCCCCCCNCCCCCCNCc1ccccc1OC	inactive	–
CN(C)c1ccnc(-c2ccccc2C(F)(F)F)n1	inactive	–
CNc1nc(NCCOC23CC4CC(CC(C4)C2)C3)nc(OCC(F)(F)F)n1	1.41 µM (active)	–
C[C@@H](CN1CCC(Cc2ccccc2)CC1)[C@@H](O)c1ccc(O)cc1	inactive	–
COC(=O)c1cc(OC)c(OC)cc1NC(=S)N1CCCCC1	6.31 µM (active)	–

SMILES	AC50	activity, negative = inhibition
CC(=O)c1ccc(-n2nnnc2SCC(=O)Nc2cccc(NC(=O)c3ccco3)c2)cc1	3.16 µM (active)	–
COc1cccc(Cn2c(=O)c(-c3cn(C)c4ccccc34)nc3cncnc32)c1	inactive	–
CCOC(=O)C[n+]1c(C)sc2ccc(OC)cc21	5.01 µM (active)	–
Clc1ccc(CSc2nnc(-c3cccnc3)o2)cc1	3.55 µM (active)	–
COc1cccc(-c2ccc3ncnc(NCc4ccc(OC)cc4OC)c3c2)c1	10 µM (active)	–
CCn1ccnc1C[C@@H]1COc2ccccc2O1	10 µM (active)	–
CC(=O)Nc1nc(NC(C)=O)c2[nH]c(CO)nc2n1	–	4.22% [at 11.4 µM]
O=C(N1CCOCC1)N1CCN(c2ccccc2)CC1	14.1 µM (active)	–
Cc1ccc(S(=O)(=O)/C=C\C#N)cc1	5.01 µM (active)	–
CCCSc1nc(C)cc(C)c1S(=O)(=O)c1ccccc1C	2.24 µM (active)	–
Fc1ccc(C(OCCCc2cnc[nH]2)c2ccc(F)cc2)cc1	0.00398 µM (active)	–
Cc1ccc(NC(=S)NC2CCCC2)cc1	3.55 µM (active)	–
Cc1ccc(/C=C2\OC(=O)c3ccccc32)cc1	8.91 µM (active)	–
CS(=O)(=O)N1CCC[C@@]2(CCN(c3ccccc3)C2)C1	3.16 µM (active)	–
C/C(CC/C(C)=N/O)=N/O	–	6.8% [at 11.4 µM]
Cc1ccc(-n2nnnc2SCC(=O)NNC(=O)c2ccco2)c(C)c1	inactive	–
COc1cc(CNC(C)(C)CO)ccc1OCC(=O)Nc1ccc(Br)cc1	22.4 µM (active)	–
O=C(/C=C/c1ccccc1)NC(NC(=S)Nc1ccc(Cl)cc1)C(Cl)(Cl)Cl (configuration not stated)	3.55 µM (active)	–
COC(=O)c1ccc(/C=N\NC(=O)c2ccc(C)cc2Cl)cc1	5.01 µM (active)	–
CC(C)C12CC[C@@]3(CC[C@H]4[C@@](C)(CCC[C@]4(C)C(=O)O)[C@@H]3C1)[C@@H](CN)C2	–	8.51% [at 11.4 µM]
CCOC(=O)c1c(NC(=O)c2c(C)noc2C)sc2c1CCCCC2	inactive	–
Cc1cc(C)nc(NC(=O)/C=C/c2ccc(Cl)cc2Cl)c1	15.8 µM (active)	–
COc1ccccc1CNC(=O)c1cc2c(C)nn(Cc3ccc(F)cc3)c2s1	11.2 µM (active)	–
